Reference: PubChem BioAssay AID1159580 (chemical genetic matrix, 2015)
Where “and” joins values, the source holds several entries; their conditions need not be identical. Equal entries are not always repeated. In all, about 5,500 compounds went through this assay and about 2,000 (36%) were called active. About 18% were inconclusive and are not listed. No stated cut-off is given here; in the data, active means normalized growth mostly below about 0.91 (no sharp cut-off); inconclusive means no clear call, values can overlap the other calls; inactive means mostly above about 0.92. The list shows a part of the results.

Experiment: chemical genetic growth profiling, strain panel (AID 1159580);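 further: tested at 20 µM; growth read once vehicle control cultures reached saturation at 30 °C; 1 = growth at the plate median or of vehicle wells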
Details: S. cerevisiae deletion strains, growth OD

Measured: normalized growth

CC(=O)C1CCC2C3CCC4C[C@H](O)CCC4(C)C3C[C@H](O)C12C (some centres not stated)
inactive: locus YAL013W, strain DEP1, stronger effect = lower value 1.03 | locus YAL021C, strain ccr4, stronger effect = lower value 0.96 | locus YAL026C, strain drs2, stronger effect = lower value 0.984 | locus YAL030W, strain snc1, stronger effect = lower value 0.971 | locus YBL061C, strain skt5, stronger effect = lower value 0.989 | locus YBR009C, strain hhf1, stronger effect = lower value 0.963 | locus YBR021W, strain FUR4, stronger effect = lower value 1.02 | locus YBR023C, strain chs3, stronger effect = lower value 0.989 | locus YBR171W, strain sec66, stronger effect = lower value 0.961 | locus YBR229C, strain ROT2, stronger effect = lower value 1.03 | locus YBR231C, strain swc5, stronger effect = lower value 0.993 | locus YBR279W, strain paf1, stronger effect = lower value 0.98 | locus YCL011C, strain gbp2, stronger effect = lower value 0.957 | locus YCL016C, strain dcc1, stronger effect = lower value 0.97 | locus YCL029C, strain bik1, stronger effect = lower value 1 | locus YCL069W, strain vba3, stronger effect = lower value 0.968 | locus YCR088W, strain abp1, stronger effect = lower value 0.972 | locus YDL005C, strain med2, stronger effect = lower value 0.971 | locus YDL035C, strain GPR1, stronger effect = lower value 1.09 | locus YDL040C, strain nat1, stronger effect = lower value 0.982 | locus YDL074C, strain BRE1, stronger effect = lower value 1.16 | locus YDL101C, strain DUN1, stronger effect = lower value 1.02 | locus YDL134C, strain PPH21, stronger effect = lower value 1.05 | locus YDL185W, strain tfp1, stronger effect = lower value 0.999 | locus YDL192W, strain arf1, stronger effect = lower value 1.02 | locus YDR001C, strain nth1, stronger effect = lower value 0.956 | locus YDR069C, strain doa4, stronger effect = lower value 0.945 | locus YDR101C, strain arx1, stronger effect = lower value 1.01 | locus YDR137W, strain rgp1, stronger effect = lower value 0.966 | locus YDR150W, strain NUM1, stronger effect = lower value 1.04 | locus YDR159W, strain sac3, stronger effect = lower value 0.982 | locus YDR162C, strain NBP2, stronger effect = lower value 1.04 | locus YDR195W, strain ref2 0.956 | locus YDR297W, strain sur2, stronger effect = lower value 0.976 | locus YDR318W, strain mcm21, stronger effect = lower value 1.02 | locus YDR334W, strain swr1, stronger effect = lower value 0.962 | locus YDR335W, strain msn5, stronger effect = lower value 0.982 | locus YDR388W, stronger effect = lower value 1.01 | locus YDR392W, strain spt3, stronger effect = lower value 0.978 | locus YDR502C, strain sam2, stronger effect = lower value 1.01 | locus YEL003W, strain gim4, stronger effect = lower value 0.979 | locus YEL037C, strain rad23, stronger effect = lower value 0.972 | locus YEL061C, strain CIN8 (second series), stronger effect = lower value 0.973 | locus YEL061C, strain CIN8, stronger effect = lower value 1.03 | locus YER015W, strain faa2, stronger effect = lower value 0.968 | locus YER016W, strain bim1, stronger effect = lower value 0.971 | locus YER110C, stronger effect = lower value 0.987 | locus YER111C, strain swi4, stronger effect = lower value 0.978 | locus YER155C, strain BEM2 (second series), stronger effect = lower value 0.979 | locus YER155C, strain BEM2, stronger effect = lower value 1.02 | locus YER167W, strain BCK2, stronger effect = lower value 1.02 | locus YFR010W, strain ubp6, stronger effect = lower value 0.975 | locus YGL078C, strain dbp3, stronger effect = lower value 0.995 | locus YGL086W, strain mad1, stronger effect = lower value 1.01 | locus YGL167C, strain pmr1, stronger effect = lower value 0.96 | locus YGL173C, strain kem1, stronger effect = lower value 0.965 | locus YGL227W, strain vid30, stronger effect = lower value 0.972 | locus YGL240W, strain doc1, stronger effect = lower value 0.984 | locus YGL248W, strain PDE1, stronger effect = lower value 1.08 | locus YGL253W, strain hxk2, stronger effect = lower value 0.963 | locus YGR078C, strain PAC10, stronger effect = lower value 1.07 | locus YGR135W, strain pre9, stronger effect = lower value 0.998 | locus YGR252W, strain gcn5, stronger effect = lower value 1.06 | locus YHR013C, strain ard1, stronger effect = lower value 0.942 | locus YHR027C, strain rpn1, stronger effect = lower value 0.971 | locus YHR030C, strain SLT2, stronger effect = lower value 1.01 | locus YHR079C, strain IRE1 (second series), stronger effect = lower value 1.01 | locus YHR079C, strain IRE1, stronger effect = lower value 1.02 | locus YHR094C, strain hxt1, stronger effect = lower value 1 | locus YHR129C, strain ARP1, stronger effect = lower value 1.04 | locus YHR142W, strain chs7, stronger effect = lower value 0.953 | locus YHR200W, strain rpn10, stronger effect = lower value 1.01 | locus YIL066C, strain RNR3, stronger effect = lower value 1.04 | locus YIL073C, strain SPO22, stronger effect = lower value 1.12 | locus YIL125W, strain kgd1, stronger effect = lower value 1.01 | locus YIR030C, strain dcg1, stronger effect = lower value 1.01 | locus YJL092W, strain hpr5, stronger effect = lower value 0.964 | locus YJL095W, strain BCK1 (second series), stronger effect = lower value 0.961 | locus YJL095W, strain BCK1, stronger effect = lower value 1.07 and 1.01 | locus YJL115W, strain asf1, stronger effect = lower value 0.963 | locus YJL129C, strain trk1, stronger effect = lower value 0.968 | locus YJL134W, strain LCB3, stronger effect = lower value 1.01 | locus YJL154C, strain vps35, stronger effect = lower value 0.968 | locus YJL164C, strain tpk1, stronger effect = lower value 0.96 | locus YJL166W, strain qcr8, stronger effect = lower value 0.975 | locus YJL168C, strain set2, stronger effect = lower value 0.987 | locus YJL187C, strain SWE1 (second series), stronger effect = lower value 1.04
